For experiment [1], the system named is Wnt5a (protein binding on small-molecule microarray). As to the kind of experiment: small molecules binding Wnt5a protein – biophysical, small-molecule microarray, 635/667 nm fluorescence, primary screen (AID 1142).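 Further: fluorescence read at 667 nm with signal to noise per printed feature.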 Particulars: 635 nm fluorescence, higher = more signal.
The nature of experiment [2]: ATP-based viability of Huh7 replicon cells – cell-based, CellTiter-Glo luminescence, basal, 48 h, cytotoxicity control for HCV replication inhibitor project, primary screen (AID 1143).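 Further: Huh7 hepatoma cells carrying a hepatitis C replication reporter with no stimulus; test concentration not given here.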 Particulars: higher = more signal, called active from +8 up or from −8 down.
A short description of experiment [3]: Pseudomonas biofilm growth suppression – PAO1 strain, BacTiter-Glo luminescence, LB-PBS, primary screen (AID 1144). The settings on record: P. aeruginosa PAO1 biofilm, 12 h, higher = more signal.
The nature of experiment [4]: basal CRE-LacZ reporter activity in PC12 – cell-based, unstimulated, primary screen (AID 1145). Particulars: no forskolin, luminescence, 4.5 h, higher = more signal, called active from +8 up or from −8 down.
The nature of experiment [5]: forskolin-driven CRE-LacZ activity in PC12 – cell-based, CRE-LacZ reporter, forskolin-stimulated, primary screen (AID 1146).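 Further: PC12 cells with 6xCRE LacZ reporter stimulated by forskolin 10 µM; beta-galactosidase reporter signal reflecting CREB driven transcription.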 The settings on record: luminescence, 4.5 h, higher = more signal, called active from +8 up or from −8 down.
Experiment [6] has as its target Streptavidin (Streptomyces avidinii) (UniProt P22629). As to the kind of experiment: compounds binding control protein streptavidin – biophysical, small-molecule microarray, 635/667 nm fluorescence, artefact control for SMM compound annotation, primary screen (AID 1147).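 Further: signal reflects streptavidin binding to arrayed compounds as a control protein.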 Particulars: higher = more signal.
Experiment [7] can be described thus: probe aInhba binding on compound microarray – biochemical, small-molecule microarray, 635/667 nm fluorescence, primary screen (AID 1148).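 Further: score merges 667nm spot fluorescence with signal-to-noise for antibody binding to printed compounds.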 Particulars: higher = more signal.
Experiment [8] has as its target Torsin-1A (Homo sapiens) (UniProt O14656). Kind of experiment: TOR1A wild-type binding on microarray – cell lysate, small-molecule microarray, lysate, 635/667 nm, primary screen (AID 1149). The settings on record: COS7 hTOR1A-WT lysate, 635 nm fluorescence, higher = more signal.
Experiment [9] shares this target. As to the kind of experiment: torsin A mutant lysate binding on microarrays – cell lysate, small-molecule microarray, COS7 lysate, 635/667 nm fluorescence, primary screen (AID 1150).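 Further: score pools 667 nm emission and signal to noise measuring lysate protein binding.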 Particulars: COS7 hTOR1A mutant lysate, 635 nm fluorescence, higher = more signal.
Experiment [10] has as its system Sonic hedgehog protein (Shh). As to the kind of experiment: Sonic hedgehog microarray binding compounds – biochemical, small-molecule microarray, 635/667 nm fluorescence, primary screen (AID 1151).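 Further: Shh protein binding to compounds spotted on small-molecule microarray slides; score combines spot fluorescence intensity with signal-to-noise across triplicate slides.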 The settings on record: 635 nm fluorescence, higher = more signal.
A short description of experiment [11]: optical density shifts of acrAB sulA E. coli – strain DRC41, OD650, 48 h, E. coli filamentation inducer project, primary screen (AID 1152).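 Further: E. coli MC1000 strain DRC41 lacking acrAB efflux pump and sulA.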 Particulars: higher = more signal, called active from +8 up or from −8 down.
A short description of experiment [12]: probe aLefty1 binding on compound microarray – biochemical, small-molecule microarray, 635/667 nm fluorescence, primary screen (AID 1153).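 Further: score merges spot fluorescence with signal-to-noise ratio from the scanned slide images.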 Particulars: higher = more signal.
Experiment [13] can be described thus: plasmodial surface anion channel blockers, osmotic lysis – cell-based, P. falciparum Indochina, OD700, 1 h, primary screen (AID 1154). Particulars: P. falciparum Indochina infected RBC osmotic lysis, higher = more signal, called active from +8 up or from −8 down.
The nature of experiment [14]: plasmodial surface anion channel blockers, osmotic lysis – cell-based, P. falciparum Indochina, OD700, 2 h, primary screen (AID 1155).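 Further: lysis reports solute entry through the parasite surface anion channel PSAC.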 The settings on record: P. falciparum Indochina infected erythrocytes, higher = more signal, called active from +8 up or from −8 down.
Experiment [15] in a line: changes in parasitized red cell lysis, either direction – P. falciparum Indochina, OD700, 3 h, PSAC antagonist project, primary screen (AID 1156). Particulars: P. falciparum-infected erythrocytes, osmotic lysis, higher = more signal, called active from +8 up or from −8 down.
The nature of experiment [16]: plasmodial surface anion channel blockers, osmotic lysis – cell-based, P. falciparum Indochina, OD700, 18 h, primary screen (AID 1157). Particulars: P. falciparum Indochina infected erythrocytes, osmotic lysis OD700, 18 h; higher = more signal, called active from +8 up or from −8 down.
The nature of experiment [17]: S6 kinase pathway phospho-S6 level changes – cell-based, A549, cytoblot, luminescence, serum-stimulated, primary screen (AID 1158).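 Further: serum-stimulated A549 lung adenocarcinoma cells; signal is phosphorylated S6 detected by cytoblot immunostaining with HRP secondary.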 Particulars: 5 h, higher = more signal.
In experiment [18] the target is NADPH oxidase 2 (Homo sapiens) (UniProt P04839). As to the kind of experiment: compounds shifting NOX2 Amplex Red fluorescence – cell-based, HEK293-NOX2, PMA-stimulated, NOX inhibitor project, primary screen (AID 1159). Further: test concentration not given here. The settings on record: 45 min, higher = more signal, called active from +8 up or from −8 down.
Experiment [19] has as its target NADPH oxidase 4 (Homo sapiens) (UniProt Q9NPH5). As to the kind of experiment: compounds shifting NOX4 Amplex Red fluorescence – cell-based, HEK293-NOX4, tetracycline-induced, NOX inhibitor project, primary screen (AID 1160). Particulars: HEK293-NOX4, Amplex Red H2O2 fluorescence, 45 min; higher = more signal, called active from +8 up or from −8 down.
Experiment [20] addresses NADPH oxidase 5 (Homo sapiens) (UniProt Q96PH1). Kind of experiment: compounds shifting NOX5 Amplex Red fluorescence – cell-based, HEK293-NOX5, NOX inhibitor project, primary screen (AID 1161). The settings on record: HEK293-NOX5, ionomycin, 45 min, higher = more signal.

SMILES strings stand for the structures. Active and inactive are the calls of the source. Unless noted, how the calls were made is not given here.

NADPH oxidase 4 (Homo sapiens), sequence (Q9NPH5 whole entry, looked up): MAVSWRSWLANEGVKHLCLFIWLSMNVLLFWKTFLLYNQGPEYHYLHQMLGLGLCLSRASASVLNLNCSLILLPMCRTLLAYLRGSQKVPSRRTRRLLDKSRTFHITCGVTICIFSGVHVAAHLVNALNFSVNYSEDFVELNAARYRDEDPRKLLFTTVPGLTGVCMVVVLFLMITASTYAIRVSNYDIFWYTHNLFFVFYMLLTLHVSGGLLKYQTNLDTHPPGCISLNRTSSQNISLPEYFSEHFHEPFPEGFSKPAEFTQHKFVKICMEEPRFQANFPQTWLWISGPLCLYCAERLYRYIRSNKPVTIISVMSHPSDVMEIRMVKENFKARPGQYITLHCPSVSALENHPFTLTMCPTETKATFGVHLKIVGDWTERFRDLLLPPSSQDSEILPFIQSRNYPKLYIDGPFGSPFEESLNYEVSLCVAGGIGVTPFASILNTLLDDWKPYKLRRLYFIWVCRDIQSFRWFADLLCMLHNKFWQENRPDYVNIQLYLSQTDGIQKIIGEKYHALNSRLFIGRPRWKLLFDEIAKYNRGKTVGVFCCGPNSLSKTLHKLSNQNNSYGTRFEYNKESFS
NADPH oxidase 5 (Homo sapiens), sequence (Q96PH1 whole entry, looked up): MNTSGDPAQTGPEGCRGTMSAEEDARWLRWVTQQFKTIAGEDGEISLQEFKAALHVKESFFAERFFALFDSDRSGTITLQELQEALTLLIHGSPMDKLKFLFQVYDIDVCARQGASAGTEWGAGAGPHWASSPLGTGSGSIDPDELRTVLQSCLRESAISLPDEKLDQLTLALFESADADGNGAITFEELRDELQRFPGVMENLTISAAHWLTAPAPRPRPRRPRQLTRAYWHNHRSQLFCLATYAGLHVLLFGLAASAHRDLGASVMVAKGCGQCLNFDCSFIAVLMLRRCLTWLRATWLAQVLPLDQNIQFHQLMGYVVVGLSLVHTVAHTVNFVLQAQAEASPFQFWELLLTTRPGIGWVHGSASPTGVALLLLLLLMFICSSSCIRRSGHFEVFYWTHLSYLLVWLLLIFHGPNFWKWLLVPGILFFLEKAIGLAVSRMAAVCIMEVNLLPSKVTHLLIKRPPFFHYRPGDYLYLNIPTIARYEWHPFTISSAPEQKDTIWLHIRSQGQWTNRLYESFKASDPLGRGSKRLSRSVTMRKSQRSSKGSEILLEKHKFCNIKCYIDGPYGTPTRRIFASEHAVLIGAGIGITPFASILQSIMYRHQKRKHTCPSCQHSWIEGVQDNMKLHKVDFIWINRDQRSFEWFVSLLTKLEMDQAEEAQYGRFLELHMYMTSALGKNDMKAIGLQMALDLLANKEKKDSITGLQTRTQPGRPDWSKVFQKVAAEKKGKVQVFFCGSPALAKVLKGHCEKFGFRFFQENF
Torsin-1A (Homo sapiens), sequence (O14656 whole entry, looked up): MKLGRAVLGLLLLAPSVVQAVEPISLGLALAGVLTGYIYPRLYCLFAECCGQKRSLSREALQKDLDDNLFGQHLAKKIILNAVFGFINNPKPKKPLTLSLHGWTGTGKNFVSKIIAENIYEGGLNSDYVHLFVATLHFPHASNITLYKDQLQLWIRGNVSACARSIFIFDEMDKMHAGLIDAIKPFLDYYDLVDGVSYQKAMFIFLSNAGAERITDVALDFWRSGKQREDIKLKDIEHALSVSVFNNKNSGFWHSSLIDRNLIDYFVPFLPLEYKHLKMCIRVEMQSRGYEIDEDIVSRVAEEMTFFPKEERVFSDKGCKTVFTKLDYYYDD
NADPH oxidase 2 (Homo sapiens), sequence (P04839 whole entry, looked up): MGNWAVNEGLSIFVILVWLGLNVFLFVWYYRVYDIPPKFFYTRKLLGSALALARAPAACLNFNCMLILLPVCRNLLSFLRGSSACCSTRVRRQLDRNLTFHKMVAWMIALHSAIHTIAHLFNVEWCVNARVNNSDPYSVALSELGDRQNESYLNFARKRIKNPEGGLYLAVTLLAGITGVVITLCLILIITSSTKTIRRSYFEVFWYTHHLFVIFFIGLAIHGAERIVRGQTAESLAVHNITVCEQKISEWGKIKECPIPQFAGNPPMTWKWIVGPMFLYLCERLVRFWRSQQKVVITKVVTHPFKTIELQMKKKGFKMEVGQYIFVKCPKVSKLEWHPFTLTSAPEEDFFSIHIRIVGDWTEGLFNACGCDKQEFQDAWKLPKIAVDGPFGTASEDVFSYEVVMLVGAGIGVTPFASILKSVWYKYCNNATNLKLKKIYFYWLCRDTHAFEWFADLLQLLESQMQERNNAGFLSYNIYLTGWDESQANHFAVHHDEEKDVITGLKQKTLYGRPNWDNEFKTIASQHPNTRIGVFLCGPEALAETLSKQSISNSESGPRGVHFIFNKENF
Streptavidin (Streptomyces avidinii), sequence (P22629 whole entry, looked up): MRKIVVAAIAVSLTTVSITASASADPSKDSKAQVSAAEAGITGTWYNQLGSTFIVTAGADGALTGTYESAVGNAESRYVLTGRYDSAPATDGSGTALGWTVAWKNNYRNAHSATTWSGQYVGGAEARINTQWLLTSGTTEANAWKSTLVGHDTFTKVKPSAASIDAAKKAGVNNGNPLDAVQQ

Take `O=C1C[C@@H](O)[C@@H](O)[C@@H]2[C@@H]3C(=O)N(C4CCCCC4)C(=O)[C@@H]3CC[C@@H]12`: the composite z-score in [1] was 0.0446; in experiment [6], 0.148; in experiment [7] it was -0.145; in experiment [8] it was -0.0977; in experiment [9], 0.311; in experiment [10], 0.684. The composite z-score in [12] is -0.395. Moreover, the z-score in [2] is 0.0366 (inactive); in experiment [3], 0.749 (inactive); in [4] it was -0.0223 (inactive); in [5] it was -0.393 (inactive); in experiment [11] it was -0.348 (inactive); in experiment [13], 0.733 (inactive). Moreover, the z-score in [14] is 0.14 (inactive); in experiment [15], 0.265 (inactive); in experiment [16], -0.0387 (inactive); in experiment [17], -0.604; in experiment [18] it was -0.0439 (inactive); in experiment [19] it was 0.468 (inactive). For the same molecule, the z-score in experiment [20] turned out to be 0.0192.
With `CC(C)(C)N1C(=O)[C@H]2[C@@H]3C(=CC[C@H]2C1=O)C(=O)[C@H]1O[C@H]1[C@H]3O`, the composite z-score in experiment [1] is -0.264; in experiment [6], -0.5; in experiment [7], -0.127; in experiment [8], 1.84; in [9], -0.0252; in [10] it was 0.981. This molecule also showed a composite z-score in experiment [12] of -0.328. Besides, the z-score is -6.85 (inactive) in experiment [2]; 0.652 (inactive) in experiment [3]; -0.748 (inactive) in experiment [4]; -3.08 (inactive) in experiment [5]; -0.537 (inactive) in experiment [11]; -0.23 (inactive) in experiment [13]. In addition, the z-score was -1.7 (inactive) in experiment [14]; 0.0794 (inactive) in experiment [15]; -2.24 (inactive) in experiment [16]; 0.495 in experiment [17]; -0.593 (inactive) in experiment [18]; -0.168 (inactive) in experiment [19]. Moreover, in [20], the z-score turned out to be 1.22.
On to `CC(C)CN1CCc2nc(-c3ccccc3)c3c(c2C1)CO[C@@H](C)C3`, for which the composite z-score in experiment [1] came to 0.379; in experiment [6] it was 0.235; in experiment [7], 0.115; in experiment [8] it was 0.0937; in experiment [9], 0.571; in experiment [10] it was 0.421. The composite z-score in experiment [12] worked out at 0.123. For the same molecule, the z-score is -0.718 (inactive) in [2]; -0.876 (inactive) in experiment [3]; 9.42 (active) in experiment [4]; -1.44 (inactive) in experiment [5]; 0.696 (inactive) in experiment [11]; 1.56 (inactive) in [13]. Moreover, the z-score in experiment [14] is 0.711 (inactive); in experiment [15], 0.61 (inactive); in experiment [16], 0.615 (inactive); in experiment [17], 0.418; in [18], 2.18 (inactive); in [19], -2.08 (inactive). In experiment [20], the z-score was 0.551.
For `O=C1[C@H]2[C@H]3[C@H](O)[C@H](O)CC(=NO[C@@H]4O[C@H](CO)[C@@H](O)[C@H](O)[C@H]4O)[C@@H]3CC[C@H]2C(=O)N1C1CCCCC1`, the composite z-score came out at 0.258 in [1]; 0.247 in [6]; 0.0342 in experiment [7]; 0.603 in experiment [8]; 0.0159 in experiment [9]; 0.635 in experiment [10]. The molecule further yielded a composite z-score in experiment [12] of -0.126. The z-score is 0.0805 (inactive) in [2]; 0.577 (inactive) in experiment [3]; 0.342 (inactive) in [4]; 0.758 (inactive) in [5]; 0.381 (inactive) in [11]; 0.785 (inactive) in [13]. Besides, the z-score in experiment [14] was 0.636 (inactive); in experiment [15], 1.04 (inactive); in experiment [16], 0.228 (inactive); in [17], 0.322; in experiment [18] it was -0.336 (inactive); in experiment [19], 0.607 (inactive). The z-score in experiment [20] is 0.573.
For the molecule `CC(C)(C)N1C(=O)[C@H]2[C@H]3[C@H](O)[C@H](O)CC(=NOC[C@@H](O)COCc4ccco4)[C@H]3CC[C@H]2C1=O`, the composite z-score was -0.0267 in experiment [1]; 0.422 in experiment [6]; -0.0279 in experiment [7]; 0.506 in experiment [8]; 0.465 in [9]; -0.0386 in experiment [10]. The molecule also had a composite z-score in experiment [12] of 0.21. Moreover, the z-score is 0.186 (inactive) in experiment [2]; -0.486 (inactive) in experiment [3]; 0.701 (inactive) in experiment [4]; -0.113 (inactive) in experiment [5]; 0.0965 (inactive) in experiment [11]; 1.18 (inactive) in [13]. For the same molecule, the z-score in experiment [14] is -0.423 (inactive); in experiment [15], 0.0556 (inactive); in [16], 0.33 (inactive); in [17], -0.159; in [18] it was 0.119 (inactive); in experiment [19], 0.0791 (inactive). The z-score in experiment [20] is 0.188.
`CC(C)[C@@H](OCc1ccccc1)[C@H](C)CON=C1[C@H]2CCn3c(=O)n(-c4ccccc4)c(=O)n3[C@H]2[C@H](O)[C@@H]2O[C@H]12`: the composite z-score in experiment [1] was 0.186; in experiment [6], 0.164; in experiment [7] it was -0.128; in experiment [8] it was 0.0645; in experiment [9] it was 0.41; in [10], 0.89. The composite z-score in experiment [12] is -0.186. Also, the z-score in experiment [2] was -0.367 (inactive); in [3], 1.21 (inactive); in [4], -0.408 (inactive); in experiment [5], 1.2 (inactive); in [11] it was 0.352 (inactive); in [13] it was 0.509 (inactive). The z-score in experiment [14] was -0.116 (inactive); in experiment [15], -0.171 (inactive); in [16] it was 0.245 (inactive); in experiment [17], -0.952; in experiment [18] it was -0.662 (inactive); in experiment [19] it was 0.202 (inactive). Moreover, in experiment [20], the z-score was -0.851.

For the origin of these results see PubChem BioAssay.
